Assay outcomes: PubChem, several laboratories
IL1B NFkB pot – enhances IL-1B driven NFkB nuclear translocation. AID 819. 0.3% of 94,000 active. activation, % at 2 µM. HUVEC IL-1B NFkB p65 nuclear translocation imaging;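 active = activation above 40%, about the mean plus 3 SD, also judged a hit on visual image review; inconclusive = activation above 40% but not a hit on visual review; inactive = activation not above 40% and no visual hit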;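 note: percent activation is computed from the nuclear over cytoplasmic p65 intensity ratio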
NFkB transloc inh – blocks IL-1B driven NFkB nuclear translocation in HUVEC cells | inhibition, % at 2 µM | HUVEC IL-1B NFkB p65 nuclear translocation imaging | 0.43% of 94,000 active;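 active = inhibition above about 30% together with a positive call from visual inspection of the well image, limit read from the data; inconclusive = inhibition above a set limit but visual check negative; inactive = inhibition not above a set limit, visual check negative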;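 note: nuclear over cytoplasmic p65 intensity ratio measured by imaging; 0% = IL-1B stimulated DMSO wells and 100% = unstimulated DMSO wells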
Cav3 T inh – blocks human Cav3.2 T-type calcium channel. Cav3.2-expressing cells, Fluo-4 calcium fluorescence FDSS; hits give low values. B-score at 10 µM. 4% of 100,000 active. AID 449739;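 active = single-dose well whose peak fluorescence ratio is a statistical outlier from its plate by either plate-standardised score or position-corrected B-score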
HUVEC tox IL1B – HUVEC cytotoxicity counter-screen, IL-1B stimulated | AID 845 | cell count reduction, % at 2 µM | 0.41% of 94,000 active | HUVEC cell count loss, Hoechst imaging;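 active = cell count reduction more than 3 SD above the screen-wide mean, cut at about 70% in these data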;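 note: normalized per plate to untreated control cells as the no-loss baseline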
sEH inh – soluble epoxide hydrolase (human) inhibition | recombinant human sEH enzymatic activity assay | AID 707 | inhibition, % at 2 µM | 0.34% of 91,000 active; in the data active = inhibition above about 80%
sEH act – increases human soluble epoxide hydrolase activity | purified human sEH enzymatic activity, activator screen | activation, % at 2 µM | 0.04% of 91,000 active; in the data active = activation above about 37%
* = called active by the depositor. This is a sample that favours compounds with a hit; in the whole collection about 4.6% have one here.

COc1ccccc1N(O)C1CC(=O)N(c2ccc(Br)cc2)C1=O (centres undefined) was read as Cav3 T inh -1.
`Cn1nc(-c2ccc(C(=O)N3CCN(c4ccccc4)CC3)cc2)c2ccccc2c1=O` gave IL1B NFkB pot -99, NFkB transloc inh 99*, HUVEC tox IL1B 90*, sEH inh -4 and sEH act 2.
`Cc1nn(Cc2cccc(C(=O)NC34CC5CC(CC(C5)C3)C4)c2)c(C)c1Br` gave IL1B NFkB pot 5, NFkB transloc inh -5, Cav3 T inh -6.4*, HUVEC tox IL1B 24, sEH inh 15 and sEH act -11.
`CN1CCN(C(=O)c2ccccc2-c2nc(-c3ccccc3)no2)CC1` gave IL1B NFkB pot 13, NFkB transloc inh -13, Cav3 T inh 0.67, HUVEC tox IL1B -182, sEH inh 0 and sEH act 0.
Screening O=C1c2ccccc2NC(c2c(Cl)cccc2Cl)N1Cc1ccccc1 (centres undefined) returned IL1B NFkB pot 3, NFkB transloc inh -3, Cav3 T inh -11*, HUVEC tox IL1B -11, sEH inh 3 and sEH act -4.
Screening Clc1ccc(OCCN2CCOCC2)cc1Cl returned IL1B NFkB pot 0, NFkB transloc inh 0, Cav3 T inh -4*, HUVEC tox IL1B -10, sEH inh 5 and sEH act -5.
For CC(SC1=NCCS1)C(=O)Nc1nnc(-c2ccc(Br)cc2)s1 (centres undefined) the results were IL1B NFkB pot 0, NFkB transloc inh 0, Cav3 T inh -3 and HUVEC tox IL1B 0.
NC(=O)C1(N2CCCCC2)CCN(CC(=O)Nc2ccccc2Sc2ccccc2)CC1 was read as IL1B NFkB pot -7, NFkB transloc inh 7, Cav3 T inh 0.13, HUVEC tox IL1B 14, sEH inh -3 and sEH act 6.
`O=C(Cc1ccc(Br)cc1)c1ccc(O)cc1O` gave IL1B NFkB pot -1, NFkB transloc inh 1, Cav3 T inh -8.6*, HUVEC tox IL1B -19, sEH inh -3 and sEH act 3.
`COc1ccc(-c2ccc(S(=O)(=O)n3nc(OC(=O)c4cccs4)cc3N)cc2)cc1` gave Cav3 T inh 0.015.
`COCc1nnc(NS(=O)(=O)c2ccc(C)cc2)s1` gave IL1B NFkB pot 10, NFkB transloc inh -10, Cav3 T inh 0.84, HUVEC tox IL1B 2, sEH inh -2 and sEH act 5.
`CCc1nn2c(=O)cc(CSc3nc(C)cc(=O)[nH]3)nc2s1` gave IL1B NFkB pot 30, NFkB transloc inh -30, Cav3 T inh 0.44, HUVEC tox IL1B -9, sEH inh 11 and sEH act -12.
For COc1ccc(-c2nnc(SCC(=O)N3CCCC(C)C3)o2)c(OC)c1 (centres undefined) the results were IL1B NFkB pot 10, NFkB transloc inh -10, Cav3 T inh -0.17, HUVEC tox IL1B -23, sEH inh 1 and sEH act -2.
Screening CCN1C(=O)/C(=C/N(C(C)=O)c2ccccc2)N(c2ccccc2)C1=S returned IL1B NFkB pot -43, NFkB transloc inh 43*, Cav3 T inh -2.1, HUVEC tox IL1B -29, sEH inh -4 and sEH act 4.
For CCOC(=O)Cn1c(S(=O)(=O)Cc2ccccc2)nc2ccccc21 the results were IL1B NFkB pot 11, NFkB transloc inh -11, Cav3 T inh 0.82, HUVEC tox IL1B 20, sEH inh -7 and sEH act 7.
CCOC(=O)C1(C)/C(=N/Nc2ccccc2Cl)C(=O)C(=O)N1c1ccccc1 (centres undefined) was read as IL1B NFkB pot 0, NFkB transloc inh 0, Cav3 T inh -4.9*, HUVEC tox IL1B -14, sEH inh 11 and sEH act -9.
Screening O=C(NNC1=C(C(=O)C(F)(F)F)CCC1)c1ccc(Cl)cc1 returned IL1B NFkB pot 8, NFkB transloc inh -8, Cav3 T inh -2.4, HUVEC tox IL1B -3, sEH inh -1 and sEH act 1.
Screening N#C/C(=C/c1ccc(N2CCCCCC2)o1)c1ccc(F)cc1 returned IL1B NFkB pot -44, NFkB transloc inh 44*, Cav3 T inh -6.1*, HUVEC tox IL1B 22, sEH inh -4 and sEH act 4.
O=C(CSc1nnc(-c2ccc(Cl)cc2)n1Cc1ccco1)NCc1ccc2c(c1)OCO2 was read as IL1B NFkB pot 13, NFkB transloc inh -13, Cav3 T inh -5.3*, HUVEC tox IL1B -144, sEH inh -21 and sEH act 19.
`Cc1cc(NC(=O)CSc2nc3sc4c(c3c(=O)n2C)CCCC4)no1` gave IL1B NFkB pot 1, NFkB transloc inh -1, HUVEC tox IL1B 9, sEH inh -21 and sEH act 20.
Oc1ccc(C(c2nnnn2C2CCCC2)N2CCc3ccccc3C2)cc1 (centres undefined) was read as IL1B NFkB pot 7, NFkB transloc inh -7, Cav3 T inh -6.9*, HUVEC tox IL1B -31, sEH inh 14 and sEH act -12.
O=C(NCc1ccccc1)C1=C[C@H](C2CCCCC2)C[C@H](OCc2ccc(CO)cc2)O1 was read as Cav3 T inh -0.75.
For CC1(C)OC(=O)N(c2ccccc2)C12C=Cc1cc(Br)ccc1O2 (centres undefined) the results were IL1B NFkB pot 1, NFkB transloc inh -1, Cav3 T inh -6.2*, HUVEC tox IL1B 2, sEH inh -3 and sEH act 0.
`CCCn1c(=O)c(C(=O)Nc2ccccc2C(=O)OCC)c(O)c2ccccc21` gave Cav3 T inh 0.043.
For O=[N+]([O-])c1cc(S(=O)(=O)Nc2ccccc2)ccc1-n1nnc2ccccc21 the results were IL1B NFkB pot -6, NFkB transloc inh 6, Cav3 T inh -6.3*, HUVEC tox IL1B -17, sEH inh 2 and sEH act -1.
COc1cc(NC(=O)C2CCCC2)c(OC)cc1Cl was read as IL1B NFkB pot 21, NFkB transloc inh -21, Cav3 T inh -0.51, HUVEC tox IL1B -6, sEH inh -8 and sEH act 9.
`O=C(CSc1nccn1-c1ncc(C(F)(F)F)cc1Cl)c1ccc(Cl)cc1` gave IL1B NFkB pot 3, NFkB transloc inh -3, Cav3 T inh -2.5*, HUVEC tox IL1B 15, sEH inh -11 and sEH act 11.
Screening CCC(C)(C)NC(=O)C(c1ccc(C)cc1)N(Cc1ccco1)C(=O)CCC(=O)Nc1nccs1 (centres undefined) returned IL1B NFkB pot 2, NFkB transloc inh -2, Cav3 T inh -4.8*, HUVEC tox IL1B 17, sEH inh -2 and sEH act 0.
For Cc1cc(NC(=O)CCNS(=O)(=O)c2cc(Br)cnc2N)ccc1Br the results were IL1B NFkB pot 7, NFkB transloc inh -7, Cav3 T inh -5*, HUVEC tox IL1B 5, sEH inh 16 and sEH act -18.
CCCC(=O)NC(c1ccco1)c1c(O)ccc2ccccc12 (centres undefined) was read as IL1B NFkB pot -3, NFkB transloc inh 3, Cav3 T inh -1.3, HUVEC tox IL1B -35, sEH inh -4 and sEH act 4.
